Measured values as given in PubChem BioAssay (EPA / NIEHS).
Active and inactive are the calls of the source. The calls were made as follows: active = hit-call score of the fitted dose curve at least 0.9, where 1 is the maximum; inactive = score below 0.9.

read-out: Glutamate-cysteine ligase catalytic (GCLC), GCLC (gene 2729); assay: LTEA_HepaRG_GCLC: Life Technologies and Expression Analysis (LTEA) Assay for Glutamate-cysteine ligase catalytic (GCLC) using HepaRG (AID 2283498); conditions: mRNA level, 48 h; actives raise or lower the signal
In short: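 Differentiated human HepaRG cells, plated 48 h then switched to serum-free induction medium, were exposed in duplicate for 48 h to 8 half-log concentrations topping at 100 uM in 0.5% DMSO. GCLC mRNA was quantified by qRT-PCR against ACTB, GAPDH and POLR2A.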

outcome, inactive:
COC(=O)CCCC(=O)OC
O=C(O)CN(CC(=O)O)CC(=O)O
CCc1nc(N)nc(N)c1-c1ccc(Cl)cc1
CC(C)c1cccc(C(C)C)c1NC(=O)NS(=O)(=O)c1cc(C(C)(C)O)co1
Oc1ccc(O)cc1
NC=O
CC(=O)S[C@H](C(=O)N[C@H]1Cc2ccccc2[C@H]2CCC[C@@H](C(=O)O)N2C1=O)C(C)C
CC(=O)CC(c1ccccc1)c1c(O)c2ccccc2oc1=O (stereo not given)
NCCOCCOCCN
O=C(O)c1[nH]n(-c2ccc(S(=O)(=O)O)cc2)c(=O)c1N=Nc1ccc(S(=O)(=O)O)cc1
CCc1cc(C2=C(C(=O)O)N(c3ccccc3C(F)(F)F)S(=O)(=O)c3ccccc32)cc2c1OCO2
CCCCCCCCCC[N+](C)(C)[O-]
CN(C)CCCN1c2ccccc2Sc2ccc(Cl)cc21
CSc1ccc(Oc2ccc(S(N)(=O)=O)cc2CN(C)C)cc1C
CCCCOC(=O)CCCCC(=O)OCCCC
COc1ccc(C(=O)Nc2nc3ccccc3c(NCc3ccccc3)c2C#N)cc1
CN(C)C(=O)NC1(c2ccccc2)CCN(CC[C@@]2(c3ccc(F)c(F)c3)CN(C(=O)c3ccccc3)CCO2)CC1
Cc1cc(Cc2ccc(N)c(C)c2)ccc1N
Cc1cc(SC2=C(O)C[C@@](CCc3ccc(N)cc3)(C(C)C)OC2=O)c(C(C)(C)C)cc1CO
CCCCCCC(C=O)=Cc1ccccc1
